# SMARCA2 act: SMARCA2 (BRM) function activators, primary screen, cell-based, luminescence, high throughput; MG213 cells, MMTV-luciferase reporter, dexamethasone, overnight; activation, % at 9.1 µM; AID 652017, 2013; 370,000 tested, 1% active; in the data active means activation above about 7.8%
# HSF1 inhib: HSF1 inhibitors in luciferase reporter cells, primary screen, cell-based, NIH3T3, luminescence | 300,000 tested, 0.77% active | activity change, negative = inhibition, % at 7.5 µM (by protocol) | NIH3T3-HGL HSE-luciferase, MG132-induced, luminescence 8 h; stronger effect = lower value;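 active means more than half of replicate wells show activity change below -50%, luminescence cut by over half; inconclusive means some wells, but at most half, below -50%; inactive means no replicate well below -50%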;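 further: luciferase reports HSF-1 transcriptional activity via heat shock element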
# AI-2 QS modul: Vibrio harveyi AI-2 quorum sensing modulators, primary screen, JMH597 strain, luminescence/OD600 ratio | activity change, % at 7.5 µM | Vibrio harveyi JMH597 AI-2 luminescence/OD600 ratio, 9 h; stronger effect = lower value; strain lacks LuxN and CqsS sensors; 0 = neutral-control median | 300,000 tested, 0.4% active; in the data active means activity change below about -75%, passing the limit was not always enough; inconclusive means no clear call, values can overlap the other calls;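 further: luminescence divided by OD600 gain over 9 h not by final OD600 alone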
# FXN GAA850 act: FXN promoter activators, primary screen, cell-based, luciferase luminescence, HEK293 lucGAA850 | HEK293 lucGAA850 FXN promoter luciferase reporter, 24 h; percent of 10 µM SAHA response | activation, % at 6 µM | 360,000 tested, 0.56% active;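 active means activation above the average of all compounds screened plus 3 SD, cutoff fixed separately per campaign, cut at about 7.5% in these data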
# HSP90 refold inh: HSP90 inhibitors, primary screen, cell lysate, luminescence. Heat shock protein HSP 90 (rabbit reticulocyte lysate; luciferase refolding). Rabbit reticulocyte lysate, luciferase refolding luminescence, 3 h. inhibition, % at 5.6 µM. 290,000 tested, 0.91% active. AID 1789, 2009;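 active means inhibition above the screen-wide mean plus 3 SD, computed separately per campaign, cut at about 16% in these data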;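 further: inhibitors lower the luminescence because luciferase stays unfolded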
# PG9 Ab binder: binders of HIV-1 gp120 antibody PG9, primary screen, biochemical, TR-FRET | inhibition, % at 6.7 µM | TR-FRET gp120-PG9 antibody binding | HIV-1 gp120 / PG9 antibody interaction | 360,000 tested, 0.43% active; in the data active means inhibition above about 8.5%
# A number is an active result; . = inactive; ? = inconclusive; / = not tested or not shown. The list is not random: actives were taken first. Their share in the collection is about 3.4%.
SMILES,SMARCA2 act,HSF1 inhib,AI-2 QS modul,FXN GAA850 act,HSP90 refold inh,PG9 Ab binder
CCC(=O)Nc1ccc(NC(=O)c2cccc(OC)c2)nc1,.,.,.,.,.,.
Cn1c(=O)c([N+](=O)[O-])c(Cl)c2ccccc21,.,-73,.,.,.,.
CCOC(=O)N1CCC(N2C(=O)c3ccccc3C2Nc2cc(C(=O)OC)cc(C(=O)OC)c2)CC1 (stereo unspecified),.,-78,.,.,.,.
CCN1C(=O)C(=O)N(CC(=O)c2cc(C)n(C3CC3)c2C)C1=O,.,/,/,.,/,.
NC(=O)c1nsc(C(=O)N(c2cccc(F)c2)C(C(=O)NC2CCCC2)c2ccco2)c1N (stereo unspecified),.,-81.2,.,.,.,.
COc1ccccc1CN1CC(C(=O)NCCN2CCNC2=O)CCC1=O (stereo unspecified),.,-73,.,.,.,.
O=C(O)COc1ccc(/C=N/NC(=O)c2ccccc2Br)cc1,/,-67,.,.,.,/
Cc1ccc(C=Nn2c(-c3n[nH]c4c3CCC4)n[nH]c2=S)s1,.,/,/,/,/,/
O=C(c1cccs1)N(Cc1cccc(Cl)c1)C1CCS(=O)(=O)C1 (stereo unspecified),.,.,.,.,.,.
CC1CCN(c2c3c(nc4ncnn24)CCCC3)CC1,.,/,/,/,/,/
Cc1ccc(S(=O)(=O)c2nnn(-c3cccc(F)c3)c2N)cc1,.,.,-97,.,.,.
COc1ccc(-c2cc(NC(=O)Cc3c[nH]c4ccccc34)ccc2Nc2cccnc2)cc1F,.,/,/,/,/,.
O=C1NC(=O)C2(CCCc3ccc(N(CCO)CCO)cc32)N1 (stereo unspecified),.,/,/,/,/,.
CCOC(=O)c1c2c(n(Cc3ccccc3)c1C)C(=O)C(=O)c1ccccc1-2,.,99,/,.,/,.
COC(=O)C1=C(C)N(Cc2cccc(C(F)(F)F)c2)C(=NCc2ccc(OC)cc2)NC1c1ccccc1 (stereo unspecified),.,/,/,/,/,.
Cc1cccc(CS(=O)(=O)c2nnc([C@H](Cc3ccccc3)NC(=O)OC(C)(C)C)o2)c1,/,-68,.,.,.,/
Cc1ccc(C(=O)NCC(=O)NCC(=O)OCC(=O)c2ccc(F)cc2)cc1,.,-62,.,.,.,.
CN(Cc1ccccc1)C(=O)OCc1cn(Cc2ccccc2Cl)nn1,.,/,/,/,/,/
COc1cc(-c2cc(NC(C)=O)c3ncc(-c4ccc(C(C)=O)cc4)n3c2)cc(OC)c1OC,.,/,/,.,/,.
Cc1ccc(C2CN=NC23CCc2ccccc2C3=O)cc1 (stereo unspecified),.,.,.,.,17,.
C=CCN(CC(O)c1cccc([N+](=O)[O-])c1)C(C)CCc1ccccc1 (stereo unspecified),.,-78,.,.,.,.
COC(=O)N1Cc2ccnnc2CC1c1ccccc1-c1ccc(OC)cc1 (stereo unspecified),.,/,/,/,/,.
CCOC(=O)C1=C(CN2CCN(C(=O)c3ccco3)CC2)NC(=O)NC1c1ccc(OC)cc1 (stereo unspecified),.,-88,.,.,.,.
Cc1cc(-c2n[nH]c(=S)n2-c2ccccc2)nn1C,7.9,.,.,.,.,.
Cc1cc(NS(=O)(=O)c2ccc(NC(=O)CSc3nnc(-c4cccnc4)n3-c3ccccc3)cc2)nc(C)n1,.,/,/,/,/,/
SMILES,SMARCA2 act,HSF1 inhib,AI-2 QS modul,FXN GAA850 act,HSP90 refold inh,PG9 Ab binder
O=C(NCc1ccccc1)[C@@H]1CCCN1C(=O)[C@H]1CCCN1C(=O)c1ccc(F)c(F)c1,.,/,/,/,/,.
COc1cccc(N2CCN(C(=S)Nc3ccc(F)cc3)CC2)c1,.,.,.,.,.,.
Cc1ccn2c(C(=O)c3ccc(Cl)cc3)cnc2c1,.,.,.,.,22,.
CC(C)(C)C(=O)OCc1nc(-c2ccc(F)cc2)cs1,7.9,.,.,.,.,.
CCOC(=O)c1ccc(-n2cnc(-c3ccc([N+](=O)[O-])cc3)c2)cc1,.,/,/,/,/,.
C/C(CC(=O)Nc1ccccc1C(F)(F)F)=N\NC(=O)c1cnccn1,.,-84,.,.,/,.
CCCNC(=O)N1CCCC(C(=O)c2cccc(Cl)c2)C1 (stereo unspecified),.,-54,.,.,.,.
Cc1ccc(CSc2ccc(-c3ccco3)nn2)cc1,.,.,-86,.,.,.
CCCc1nc(SCC(=O)Nc2cc(Cl)ccc2OC)c2c(=O)n(C)c(=O)n(C)c2n1,/,-63,.,/,.,/
C[C@H](NC(=O)[C@@H]1Cc2ccccc2CN1)C(=O)Nc1ccc2c(c1)OCCO2,.,.,.,.,.,.
Cc1cc(NC2C3CC4CC(C3)CC2C4)n2ncnc2n1 (stereo unspecified),.,.,.,.,.,.
Cc1ccc(S(=O)(=O)c2ccc([N+](=O)[O-])cn2)cc1,.,-84,.,.,.,.
S=C(Nc1ccccn1)Nc1ccccc1Cl,.,.,.,.,.,.
O=[N+]([O-])c1ccc(Sc2nc3ccccc3[nH]2)c(Cl)c1,.,/,/,/,/,.
CCOC(=O)Nc1ccc2c(c1)[C@]1(CC(=O)N(CC(C)C)C1c1ccccc1)C(=O)N2C (stereo partly specified),.,/,/,/,/,/
CCc1nnc(NC(=O)CSc2nc(C3CCCCC3)nc3ccccc23)s1,.,/,.,.,.,16
CCCC(=O)OC[C@H]1CN(C2CCCC2)S(=O)(=O)c2c(Oc3ccc(F)cc3OC)cccc2O1,.,/,/,/,/,.
CCOC(=O)C1=CCN(S(=O)(=O)c2ccc(Cl)cc2)C1c1cccc(F)c1 (stereo unspecified),.,/,/,/,/,.
N#C/C(=C/c1cccc(C(F)(F)F)c1)c1nc(CCN2C(=O)c3ccccc3C2=O)cs1,.,-59,.,.,.,.
Cc1nn(Cc2ccccc2)c(C)c1NC(=O)c1noc2c1CCc1ccccc1-2,/,-67,.,.,.,/
CC(C)(C)c1ccc(-c2nnc(SCC(=O)Nc3cccc4ccccc34)n2Cc2ccco2)cc1,.,/,/,/,/,/
c1cc2c(cc1C1CCCN1)OCCCO2 (stereo unspecified),.,-70.6,.,.,.,.
COc1ccc(NC(=O)CSc2nnc3ccc(-c4ccncc4)nn23)cc1OC,.,-75,.,.,.,.
Nc1nonc1-n1nnc(C(=O)N/N=C/c2ccc(OCc3ccccc3)cc2)c1COc1ccc(F)cc1,.,.,.,.,.,.
c1ccc(-c2cnc(-c3cccnc3)o2)cc1,.,/,/,.,.,.
CCN(C[C@H]1N[C@@](CC)(C(=O)OC)[C@H]2C(=O)N(Cc3ccccc3)C(=O)[C@@H]12)C(=O)COC,.,/,/,.,/,.
